What follows are molecules tested on Pectobacterium parmentieri SCC3193 (assay: DuctApe activity index (growth/respiration on compound as sole nutrient source, blank-subtracted) (activity index (0-3)); higher = stronger utilization of the compound, active = 3 or more). Conditions: nutrient role (plate category): carbon.
Procedure: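 Biolog Phenotype Microarray plates PM1, PM2A (carbon), PM3 (nitrogen) and PM4 (phosphorus/sulfur) inoculated with P. parmentieri SCC3193 in M9-C minimal salts medium with Biolog dye A, and read in the OmniLog for 46 h. Each well was tested in triplicate and the experiment was run twice. DuctApe computed a blank-subtracted activity index (AV, 0-3) from the mean curves; growth is positive at AV >= 3 and negative at AV <= 2.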

Row | Compound | DuctApe activity index
1 | O=C(O)Cc1ccc(O)cc1 [p-Hydroxyphenyl Acetic acid] | 0 (inactive)
2 | O=C(O)/C=C/C(=O)O [Fumaric acid] | 3 (active)
3 | CC(=O)C(=O)O [Pyruvic acid] | 3 (active)
4 | NC(=O)CCC(=O)O [Succinamic acid] | 3 (active)
5 | CC(O)(CC(=O)O)C(=O)O (stereo not drawn) [Citramalic acid] | 0 (inactive)
6 | O=C(O)CC(=O)O [Malonic acid] | 0 (inactive)
7 | OC[C@H]1OC(O[C@H]2[C@H](O)[C@@H](O)C(O[C@H]3[C@H](O)[C@@H](O)[C@@H](O)O[C@@H]3CO)O[C@@H]2CO)[C@H](O)[C@@H](O)[C@@H]1O (stereo partly drawn) [Dextrin] | 0 (inactive)
8 | O=C(O)Cc1cccc(O)c1 [m-Hydroxyphenyl Acetic acid] | 0 (inactive)
9 | O=C1CC[C@@H](C(=O)O)O1 [a-Hydroxyglutaric acid-g-Lactone] | 1 (inactive)
10 | O=C(CO)[C@@H](O[C@H]1O[C@H](CO)[C@@H](O)[C@H](O)[C@H]1O)[C@H](O)[C@H](O)CO [Turanose] | 0 (inactive)
11 | CO[C@@H]1O[C@H](CO)[C@@H](O)[C@H](O)[C@H]1O [b-Methyl-D-Glucoside] | 3 (active)
12 | OC[C@@H](O)[C@@H](O)CO [i-Erythritol] | 0 (inactive)
13 | OC1OC[C@@H](O)[C@H](O)[C@H]1O (stereo partly drawn) [D-Xylose] | 3 (active)
14 | COC(=O)[C@@H](C)O [D-Lactic acid Methyl Ester] | 1 (inactive)
15 | O=C(CO)[C@@H](O)[C@H](O)[C@H](O)CO[C@H]1O[C@H](CO)[C@@H](O)[C@H](O)[C@H]1O [Palatinose] | 0 (inactive)
16 | O=C[C@H](O)[C@H](O)[C@@H](O)CO [L-Lyxose] | 0 (inactive)
17 | OC[C@H]1O[C@H](O[C@H]2O[C@H](CO)[C@@H](O)[C@H](O)[C@H]2O)[C@H](O)[C@@H](O)[C@@H]1O [D-Trehalose] | 3 (active)
18 | CCC(=O)C(=O)O [a-Ketobutyric acid] | 0 (inactive)
19 | C/C(=C/C(=O)O)C(=O)O [Citraconic acid] | 0 (inactive)

Same assay, conditions: nutrient role (plate category): nitrogen

Row | Compound | DuctApe activity index
20 | C[C@H](N)C(=O)N[C@@H](CC(=O)O)C(=O)O | 1 (inactive)
21 | NCCc1c[nH]cn1 [Histamine] | 0 (inactive)
22 | NC(=O)NC1NC(=O)NC1=O (stereo not drawn) [Allantoin] | 0 (inactive)
23 | OC[C@H]1O[C@@H](n2cnc3c(O)nc(O)nc32)[C@H](O)[C@@H]1O [Xanthosine] | 0 (inactive)
24 | NC(=O)C[C@@H](N)C(=O)O [D-Asparagine] | 1 (inactive)
25 | NC(=O)NC(N)=O [Biuret] | 0 (inactive)
26 | O=c1cc[nH]c(=O)[nH]1 [Uracil] | 0 (inactive)
27 | Nc1ccn([C@@H]2O[C@H](CO)[C@@H](O)[C@H]2O)c(=O)n1 [Cytidine] | 3 (active)
28 | NCCN [Ethylenediamine] | 0 (inactive)
29 | CC(O)C(N)=O (racemic) [DL-Lactamide] | 0 (inactive)

Same assay, conditions: nutrient role (plate category): phosphate & sulphur

Row | Compound | DuctApe activity index
30 | O=S(=O)(O)CCO [2-Hydroxyethane Sulfonic acid] | 1 (inactive)
31 | O=P(O)(O)OP(=O)(O)O [Pyrophosphate] | 1 (inactive)
32 | Nc1ncnc2c1ncn2[C@@H]1O[C@@H]2COP(=O)(O)O[C@H]2[C@H]1O [Adenosine 3`,5`-Cyclic Monophosphate] | 0 (inactive)
33 | N[C@@H](COP(=O)(O)O)C(=O)O [O-Phospho-L-Serine] | 2 (inactive)
34 | Nc1ncnc2c1ncn2[C@@H]1O[C@H](CO)[C@@H](OP(=O)(O)O)[C@H]1O [Adenosine 3`-Monophosphate] | 2 (inactive)
35 | NCCS [Cysteamine] | 1 (inactive)
36 | N[C@H](COP(=O)(O)O)C(=O)O [O-Phospho-D-Serine] | 2 (inactive)
37 | N[C@@H](CSC[C@H](N)C(=O)O)C(=O)O [Lanthionine] | 1 (inactive)
38 | O=P(O)(O)O [Phosphate] | 1 (inactive)

Source: the supplement of paper PMC6518042
